Screening data from PubChem BioAssay.
Sm TGR inh – qHTS Assay for the Inhibitors of Schistosoma Mansoni Peroxiredoxins. Schistosoma mansoni thioredoxin glutathione reductase (TGR), Q962Y6. Potency, µM (titrated, usually from 114 µM), hits mostly inhibitors. actives 3% (n = 360,000). purified TGR, DTNB reduction, TNB absorbance 405 nm; active means well fitted inhibition curve with a large enough effect; inconclusive means small, poorly fitted or top-dose-only effect; inactive means no such curve, though single readings can be large or run the other way; further: nearly all actives have a fitted effect of over 60% in size
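TGR 20 nM + NADPH 100 uM (dispensed conc.), cpd preinc 15 min RT; start with NADPH (500 uM addition) then DTNB (15 mM addition). Kinetic TNB absorbance, 405 nm filter. Four-parameter Hill fit across titration.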
SARS PLpro yeast – qHTS of Yeast-based Assay for SARS-CoV PLP; Potency, µM (top dose mostly 32.9 µM), hits mostly activators; S. cerevisiae expressing SARS-CoV PLpro, growth rescue; AID 485353, 2010; actives 0.19% (n = 330,000); calls by dose curve; further: nearly all actives have a fitted effect of over 55% in size
Hits are given with their value; n = inactive; u = inconclusive; x = not tested or not shown; ! = not active in a repeat. An excerpt weighted towards active compounds, which were near 3% of everything screened.

SMILES	Sm TGR inh	SARS PLpro yeast
CCOc1ccc(N(CC)S(=O)(=O)N2CCCC(C(=O)Nc3ccc(OC)c(Cl)c3)C2)cc1 (centres undefined)	n	x
COc1ccc(C(=O)n2nc(-c3ccco3)nc2SC)cc1OC	10µM	n
CCN1C(=NCCN2CCOCC2)N[C@@H](CCc2ccccc2)C(C(=O)OC)=C1C	n	u
COC(=O)c1cnc(N2CCN(c3ccc(OC)cc3)CC2)c2ccccc12	n	x
CC(CC(=O)Nc1cccc(Cl)c1)c1ccccc1 (centres undefined)	n	n
CCOc1ccc(N2C(=O)C(Cl)=C(Nc3ccccc3O)C2=O)cc1	17.8µM	n
COc1ccc(C(=O)C2CCCN(C(=O)CCc3scnc3C)C2)c(C)c1 (centres undefined)	32µM	n
CN1CCN(C(c2ccc(C(F)(F)F)cc2)c2ccc3cccnc3c2O)CC1 (centres undefined)	0.32µM	n
COc1ccc(NC(=O)CSc2nnc(-c3ccoc3C)n2CC2CCCO2)cc1 (centres undefined)	n	n
COc1cccc2oc3cc(C#Cc4ccccn4)ccc3c(=O)c12	7.94µM	n
Cc1ccc(-c2ccc(=O)n(CC(=O)NCCc3ccc(Cl)cc3)n2)cc1	n	x
COC(=O)c1ccccc1NC(=O)CSc1nc2ccccc2nc1Cc1ccccc1OC	n	x
NC(=O)c1sc2nc3c(c(-c4ccco4)c2c1N)CCC3	n	n
O=C1c2ccccc2N2C(=O)c3ccccc3C2N1O (centres undefined)	n	n
O=C(CCCc1ccccc1)Nc1ccnn1C1CCN(Cc2ccccc2F)CC1	n	n
COc1cc(OC)cc(C(=O)N2CCC(c3ccncc3)CC2)c1	n	x
Cc1ccc(-c2nc3ccccc3[nH]2)cc1NC(=O)/C=C/c1ccco1	20µM	n
O=C(CSc1n[nH]c(-c2ccccc2Cl)n1)N1CCN(c2ccccc2F)CC1	n	x
Cc1cccc(-c2nc(CS(=O)CC(=O)NCCc3ccccc3)c(C)o2)c1 (centres undefined)	n	n
Cc1cc2nc3s/c(=C/c4ccc(-c5ccccc5C(=O)O)o4)c(=O)n3c2cc1C	3.55µM	n
COc1ccc(-c2cn3cccnc3n2)cc1NC(=O)Cc1ccccc1	n	x
Cc1ccc(NC(=O)CN2CCN(C(=O)c3ccco3)CC2)cc1	n	n
CCOc1ccc(C(=O)C(CCC(CN(C)C)C(=O)c2ccc(OCC)cc2)CN(C)C)cc1 (centres undefined)	16µM	n
Cc1ccc(N2C(=O)NC(=O)/C(=C\c3cnc(-c4ccccc4)nc3)C2=O)cc1	1.58µM	u
Cc1cc2c3c(c1)C(C)CC(C)(C)N3C(=O)C2=C(C#N)C#N (centres undefined)	4µM	n
SMILES	Sm TGR inh	SARS PLpro yeast
Cc1ccc(NC(=O)CC2SC3=NCCN3C2=O)cc1 (centres undefined)	7.9µM	n
Cc1ccc(CCNC(=O)c2ccc(NC(=O)N3CCSc4ccccc43)cc2)cc1	n	x
COc1ccc(OC)c(CCNC(=O)Cn2nc(C)n3c(cc4sccc43)c2=O)c1	n	x
CCc1nnc2n1N=C(c1ccc(Cl)cc1)CS2	n	n
O=C(CSc1nc(=O)[nH]c2c1CCCC2)NCc1ccccc1Cl	n	x
O=C(c1ccc(CS(=O)(=O)c2ccc(Br)cc2)o1)N1CCCCCC1	35µM	n
CC1(C)CC(=O)C2=C(C1)N(Cc1ccco1)C(=O)C2(NC(=O)c1ccc(Cl)cc1Cl)C(F)(F)F (centres undefined)	n	u
Cc1ccc(NC(=S)NCc2ccc(S(N)(=O)=O)cc2)cc1Cl	n	n
Cc1ccc(C(=O)CSc2nnc(-c3ccco3)n2C)cc1	x	n
O=C(COCc1cc(-c2cccs2)on1)N1CCN(c2ccc(F)cc2)CC1	n	x
CN1CCCN(S(=O)(=O)c2ccc3ccccc3c2)CC1	44.7µM	n
Cc1ccc(C(C)CCN2CCC(n3nccc3NC(=O)c3ccccc3)CC2)o1 (centres undefined)	35µM	u
Cc1ccccc1-c1noc(-c2cc(C(C)C)[nH]n2)n1	n	x
COc1cccc(-n2c(CN3CCN(Cc4ccccc4)CC3)nc3ccc([N+](=O)[O-])cc3c2=O)c1	n	n
CCc1cccc(NC(=O)c2coc(=O)c3ccccc23)c1	n	x
COCCNC(=S)Nc1ccc2nc(N3CCCC3)cc(C)c2c1	44.7µM	n
COc1ccc(CCNC(=O)C2COc3ccccc3C2)cc1OC (centres undefined)	n	x
CN1C(=O)NC(c2ccccc2)C2=C1CN(Cc1ccco1)C2=O (centres undefined)	35.5µM	n
Cn1c(SCc2ccccc2F)nc2c([nH]c3ccccc32)c1=O	n	x
CCOC(=O)c1ccccc1NC(=O)C(=O)Nc1ccc2nc3n(c(=O)c2c1)CCCCC3	n	x
S=c1[nH]nc(COc2ccccc2)n1/N=C/C=C/c1ccco1	13µM	n
CC1CCN(CC(=O)Nc2cccc([N+](=O)[O-])c2)CC1	n	n
CCCOc1cccc(C2c3c(oc4ccc(F)cc4c3=O)C(=O)N2CCCN2CCOCC2)c1 (centres undefined)	n	x
Cc1nn(C)cc1CNC(=O)/C=C/c1cnn(C)c1	n	n
COc1ccc(CN2CCN(CCCc3ccccc3)C(CCO)C2)c(O)c1 (centres undefined)	u	n
SMILES	Sm TGR inh	SARS PLpro yeast
CCOc1ccc(N2C(=O)CN=C2Nc2ccccc2Cl)cc1	n	n
N#CC1(NC(=O)CN2C(=O)c3ccccc3C2=O)CCCCC1	n	n
COc1ccc(NC(=O)c2nnn(Cc3nc(-c4cc(OC)c(OC)c(OC)c4)oc3C)c2C)cc1Cl	n	x
Cc1ccc(NC(=O)CSc2ncccc2C(=O)Oc2ccccc2Cl)cc1Cl	n	x
c1ccc(CCn2nnnc2CN2CCCc3ccccc32)cc1	n	n
Cc1occc1-c1nnc(SCC(=O)c2ccc(Cl)cc2)n1C	40µM	n
COC(=O)c1ccccc1NC(=O)NCc1ccc2c(c1)CCN2C(=O)c1ccccc1	n	x
Nc1c(C(=O)Nc2ccccc2F)sc2nc(-c3cccnc3)ccc12	n	n
O=C(COc1ccc(Cl)cc1)Nc1ccc(N2CCN(C(=O)c3ccco3)CC2)cc1	n	n
COc1ccc(C2=C(C)C(N3CCC(C(=O)Nc4ccc(F)cc4C)CC3)=NS2(=O)=O)cc1	n	x
COc1ccccc1CNC(=O)CCc1ccccc1	n	n
Cn1cnc(S(=O)(=O)N2CCC(C(=O)Nc3ccc(OC(F)(F)F)cc3)CC2)c1	n	x
O=C(O)CSc1nc2ccccc2nc1Cc1ccccc1F	n	n
CCCCN(CC)CCNC(=O)Cn1c(=O)c2cccn2c2cccnc21	n	x
CCS(=O)(=O)N1CCc2cc(C(=O)N3CCN(c4cccc(C(F)(F)F)c4)CC3)ccc21	n	x
COc1cccc(N2CCN(Cc3cc(=O)oc4cc(C)ccc34)CC2)c1	n	x
CCSc1nnc(NC(=O)c2nc(S(=O)(=O)Cc3ccc(F)cc3)ncc2Cl)s1	35µM	n
COc1ccc(C(=O)/C=C/C(=O)N(CC(=O)NC2CCCCC2)CC2CCCO2)c(O)c1 (centres undefined)	1.3µM	n
O=C(OCc1nnc(-c2ccc([N+](=O)[O-])cc2)o1)C1CC(=O)N(CCc2ccccc2)C1 (centres undefined)	89µM	n
COc1ccc(NC2=C(Cl)C(=O)N(c3ccccc3)C2=O)c(OC)c1	5.62µM	n
